Experimental data reported in PubChem BioAssay AID1159580 (chemical genetic matrix, 2015).
Screen size: about 5,500 compounds; about 2,000 (36%) were called active. About 18% were inconclusive and are not listed. Cut-off read from the data, not from the text of the source: active = normalized growth mostly below about 0.91 (no sharp cut-off); inconclusive = no clear call, values can overlap the other calls; inactive = mostly above about 0.92. This is one part of the list.

Test: chemical genetic growth profiling, strain panel (AID 1159580);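 note: tested at 20 µM; growth read once vehicle control cultures reached saturation at 30 °C; 1 = growth at the plate median or of vehicle wells; lower values mean less growth of the strain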
Settings: growth OD

Measured: normalized growth

CCN1CCN(C(=O)NC(C(=O)N[C@@H]2C(=O)N3[C@@H]2SC(C)(C)[C@@H]3C(=O)O)c2ccccc2)C(=O)C1=O (some centres not stated)
inactive: S. cerevisiae deletion strains, locus YJR075W, strain HOC1, active compounds read low 1.01 | S. cerevisiae deletion strains, locus YKL009W, strain mrt4, active compounds read low 1.02 | S. cerevisiae deletion strains, locus YKL068W, active compounds read low 1 | S. cerevisiae deletion strains, locus YKL085W, strain MDH1 (second series), active compounds read low 0.998 | S. cerevisiae deletion strains, locus YKL085W, strain MDH1, active compounds read low 0.998 | S. cerevisiae deletion strains, locus YKL160W, strain elf1, active compounds read low 0.985 | S. cerevisiae deletion strains, locus YKL190W, strain CNB1, active compounds read low 1.01 | S. cerevisiae deletion strains, locus YKR001C, strain vps1, active compounds read low 1.01 | S. cerevisiae deletion strains, locus YKR026C, strain gcn3, active compounds read low 0.996 | S. cerevisiae deletion strains, locus YKR091W, strain srl3, active compounds read low 1 | S. cerevisiae deletion strains, locus YLL001W, strain dnm1, active compounds read low 0.979 | S. cerevisiae deletion strains, locus YLL026W, active compounds read low 1.01 | S. cerevisiae deletion strains, locus YLL041C, strain sdh2, active compounds read low 0.997 | S. cerevisiae deletion strains, locus YLR027C, strain aat2, active compounds read low 0.998 | S. cerevisiae deletion strains, locus YLR039C, strain RIC1, active compounds read low 0.991 | S. cerevisiae deletion strains, locus YLR058C, strain SHM2, active compounds read low 1.02 | S. cerevisiae deletion strains, locus YLR102C, strain apc9, active compounds read low 1 | S. cerevisiae deletion strains, locus YLR113W, strain HOG1, active compounds read low 0.987 | S. cerevisiae deletion strains, locus YLR221C, strain rsa3, active compounds read low 1 | S. cerevisiae deletion strains, locus YLR258W, strain gsy2, active compounds read low 1 | S. cerevisiae deletion strains, locus YLR262C, strain YPT6 (second series), active compounds read low 0.983 | S. cerevisiae deletion strains, locus YLR262C, strain YPT6, active compounds read low 0.993 | S. cerevisiae deletion strains, locus YLR268W, strain sec22, active compounds read low 1.02 | S. cerevisiae deletion strains, locus YLR320W, strain mms22, active compounds read low 0.978 | S. cerevisiae deletion strains, locus YLR330W, strain CHS5, active compounds read low 1.01 | S. cerevisiae deletion strains, locus YLR342W, strain FKS1 (second series), active compounds read low 1.03 | S. cerevisiae deletion strains, locus YLR342W, strain FKS1, active compounds read low 0.991 | S. cerevisiae deletion strains, locus YLR357W, strain rsc2, active compounds read low 0.957 | S. cerevisiae deletion strains, locus YLR370C, strain arc18, active compounds read low 1.01 | S. cerevisiae deletion strains, locus YLR371W, strain rom2, active compounds read low 1.01 | S. cerevisiae deletion strains, locus YLR384C, strain iki3, active compounds read low 0.992 | S. cerevisiae deletion strains, locus YLR418C, strain cdc73, active compounds read low 1 | S. cerevisiae deletion strains, locus YML016C, strain PPZ1, active compounds read low 1.01 | S. cerevisiae deletion strains, locus YML032C, strain rad52, active compounds read low 1.01 | S. cerevisiae deletion strains, locus YML120C, strain ndi1, active compounds read low 1.01 | S. cerevisiae deletion strains, locus YML124C, strain tub3, active compounds read low 1.01 | S. cerevisiae deletion strains, locus YMR058W, strain fet3, active compounds read low 1 | S. cerevisiae deletion strains, locus YMR078C, strain ctf18, active compounds read low 1 | S. cerevisiae deletion strains, locus YMR125W, strain sto1, active compounds read low 0.988 | S. cerevisiae deletion strains, locus YMR129W, active compounds read low 1 | S. cerevisiae deletion strains, locus YMR205C, strain PFK2, active compounds read low 1.01 | S. cerevisiae deletion strains, locus YMR223W, strain ubp8, active compounds read low 1.01 | S. cerevisiae deletion strains, locus YMR231W, strain pep5, active compounds read low 0.989 | S. cerevisiae deletion strains, locus YMR263W, strain SAP30, active compounds read low 1.01 | S. cerevisiae deletion strains, locus YMR307W, strain GAS1, active compounds read low 0.931 | S. cerevisiae deletion strains, locus YNL067W, strain RPL9B, active compounds read low 1.01 | S. cerevisiae deletion strains, locus YNL071W, strain lat1, active compounds read low 0.999 | S. cerevisiae deletion strains, locus YNL128W, strain TEP1, active compounds read low 1.01 | S. cerevisiae deletion strains, locus YNL153C, strain GIM3, active compounds read low 1.01 | S. cerevisiae deletion strains, locus YNL183C, strain NPR1, active compounds read low 0.967 | S. cerevisiae deletion strains, locus YNL209W, strain ssb2, active compounds read low 1 | S. cerevisiae deletion strains, locus YNL233W, strain BNI4, active compounds read low 0.995 | S. cerevisiae deletion strains, locus YNL248C, strain rpa49, active compounds read low 0.996 | S. cerevisiae deletion strains, locus YNL250W, strain rad50, active compounds read low 1.01 | S. cerevisiae deletion strains, locus YNL271C, strain bni1, active compounds read low 1.01 | S. cerevisiae deletion strains, locus YNL298W, strain CLA4, active compounds read low 1.01 | S. cerevisiae deletion strains, locus YNL307C, strain MCK1, active compounds read low 1.01 | S. cerevisiae deletion strains, locus YNL322C, strain KRE1 (second series), active compounds read low 1 | S. cerevisiae deletion strains, locus YNL322C, strain KRE1, active compounds read low 1 | S. cerevisiae deletion strains, locus YNR049C, strain mso1, active compounds read low 0.993 | S. cerevisiae deletion strains, locus YNR052C, strain pop2, active compounds read low 1.01 | S. cerevisiae deletion strains, locus YOL006C, strain TOP1, active compounds read low 1.02 | S. cerevisiae deletion strains, locus YOL012C, strain htz1 1.52 | S. cerevisiae deletion strains, locus YOL147C, strain pex11, active compounds read low 1 | S. cerevisiae deletion strains, locus YOR001W, strain rrp6, active compounds read low 0.987 | S. cerevisiae deletion strains, locus YOR061W, strain CKA2, active compounds read low 1.01 | S. cerevisiae deletion strains, locus YOR069W, strain VPS5, active compounds read low 1.01 | S. cerevisiae deletion strains, locus YOR070C, strain gyp1, active compounds read low 1 | S. cerevisiae deletion strains, locus YOR080W, strain dia2, active compounds read low 0.997 | S. cerevisiae deletion strains, locus YOR083W, strain WHI5, active compounds read low 0.976 | S. cerevisiae deletion strains, locus YOR106W, strain vam3, active compounds read low 0.984 | S. cerevisiae deletion strains, locus YOR136W, strain idh2, active compounds read low 1.01 | S. cerevisiae deletion strains, locus YOR144C, strain elg1, active compounds read low 1.01 | S. cerevisiae deletion strains, locus YOR184W, strain ser1, active compounds read low 1.02 | S. cerevisiae deletion strains, locus YOR231W, strain MKK1, active compounds read low 0.985 | S. cerevisiae deletion strains, locus YOR265W, strain rbl2, active compounds read low 1 | S. cerevisiae deletion strains, locus YOR270C, strain vph1, active compounds read low 1.01 | S. cerevisiae deletion strains, locus YOR290C, strain snf2, active compounds read low 1.01 | S. cerevisiae deletion strains, locus YOR316C, strain cot1, active compounds read low 1.01 | S. cerevisiae deletion strains, locus YPL051W, strain arl3, active compounds read low 0.983 | S. cerevisiae deletion strains, locus YPL055C, strain LGE1, active compounds read low 1.01 | S. cerevisiae deletion strains, locus YPL078C, strain atp4, active compounds read low 0.976 | S. cerevisiae deletion strains, locus YPL106C, strain sse1, active compounds read low 1.02 | S. cerevisiae deletion strains, locus YPL240C, strain hsp82, active compounds read low 0.988 | S. cerevisiae deletion strains, locus YPL241C, strain CIN2, active compounds read low 1 | S. cerevisiae deletion strains, locus YPL256C, strain CLN2, active compounds read low 0.962 | S. cerevisiae deletion strains, locus YPR119W, strain clb2, active compounds read low 1.02 | S. cerevisiae deletion strains, locus YPR141C, strain kar3, active compounds read low 1.02 | S. cerevisiae deletion strains, locus YPR163C, strain tif3, active compounds read low 1.02 | S. cerevisiae deletion strains, locus YPR167C, strain met16, active compounds read low 1.02 | S. cerevisiae deletion strains, strain wtn01, active compounds read low 1.04 | S. cerevisiae strains, strain wild type, active compounds read low 1.01
